Source: PubChem BioAssay (EPA / NIEHS)
Activity calls are given as the source filed them. How the source made its calls: active means hit-call score of the fitted dose curve at least 0.9, where 1 is the maximum; inactive means score below 0.9.

Assays:
[1] = read-out: Interleukin-6 (IL6), IL6 (gene 3569); assay: BSK_CASM3C_IL6: BioMAP Diversity Plus: CASM3C Assay for Interleukin-6 (IL6) Biomarker Activity for (AID 2283040); details: primary human coronary artery smooth muscle cells; actives raise or lower the signal
[2] = read-out: Tissue plasminogen activator (tPA), PLAT (gene 5327); assay: BSK_BE3C_tPA: BioMAP Diversity Plus: BE3C Assay for Tissue plasminogen activator (tPA) Biomarker Activity (AID 2283041); details: primary human bronchial epithelial cells; actives raise or lower the signal
Summary of the method: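 ELISA read-out of tPA on human primary bronchial epithelial cells, 24 h post-dosing; bidirectional fit vs DMSO negative control/baseline.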

[3] = read-out: Interleukin-8 (IL8), CXCL8 (gene 3576); assay: BSK_CASM3C_IL8: BioMAP Diversity Plus: CASM3C Assay for Interleukin-8 (IL8) Biomarker Activity (AID 2283042); details: primary human coronary artery smooth muscle cells; actives raise or lower the signal;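 further: IL-8 protein level quantified by ELISA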
[4] = read-out: Human Leukocyte Antigen - DR isotype (HLADR), HLA-DRA (gene 3122); assay: BSK_CASM3C_HLADR: BioMAP Diversity Plus: CASM3C Assay for Human Leukocyte Antigen - DR isotype (HLADR) Biomarker Activity (AID 2283043); details: primary human coronary artery smooth muscle cells; actives raise or lower the signal;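 further: cell-surface HLA-DR protein level quantified by ELISA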
[5] = read-out: Macrophage colony-stimulating factor (MCSF), CSF1 (gene 1435); assay: BSK_CASM3C_MCSF: BioMAP Diversity Plus: CASM3C Assay for Macrophage colony-stimulating factor (MCSF) Biomarker Activity (AID 2283044); details: primary human coronary artery smooth muscle cells; actives raise or lower the signal;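 further: M-CSF protein amount quantified by ELISA after 24 h exposure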
[6] = read-out: Low-density lipoprotein receptor (LDLR), LDLR (gene 3949); assay: BSK_CASM3C_LDLR: BioMAP Diversity Plus: CASM3C Assay for Low-density lipoprotein receptor (LDLR) Biomarker Activity (AID 2283045); details: primary human coronary artery smooth muscle cells; actives raise or lower the signal;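 further: LDLR protein level on the cell surface quantified by ELISA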
[7] = read-out: Monocyte Chemoattractant Protein-1 (MCP1), CCL2 (gene 6347); assay: BSK_CASM3C_MCP1: BioMAP Diversity Plus: CASM3C Assay for Monocyte Chemoattractant Protein-1 (MCP1) Biomarker Activity (AID 2283046); details: primary human coronary artery smooth muscle cells; actives raise or lower the signal;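 further: MCP-1 level quantified by ELISA 24 h after dosing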
[8] = BSK_CASM3C_Proliferation: Cell Proliferation Assessment in the BioMAP Diversity Plus: CASM3C Assay (AID 2283047); details: primary human coronary artery smooth muscle cells;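 further: sulforhodamine B total protein stain as relative cell number at 560 nm; sub-confluent cells exposed 48 h before staining; fitted both ways against DMSO so gain or loss of cell number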
[9] = read-out: Monokine induced gamma interferon (MIG), CXCL9 (gene 4283); assay: BSK_CASM3C_MIG: BioMAP Diversity Plus: CASM3C Assay for Monokine induced gamma interferon (MIG) Biomarker Activity (AID 2283048); details: primary human coronary artery smooth muscle cells; actives raise or lower the signal;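 further: MIG protein level measured by ELISA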
[10] = read-out: serum amyloid A (SAA), SAA1 (gene 6288); assay: BSK_CASM3C_SAA: BioMAP Diversity Plus: CASM3C Assay for serum amyloid A (SAA) Biomarker Activity (AID 2283049); details: primary human coronary artery smooth muscle cells; actives raise or lower the signal;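 further: SAA protein level quantified by ELISA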

Measured: AC50

CC1(C)C(C=C(Cl)Cl)C1C(=O)OC(C#N)c1cccc(Oc2ccccc2)c1 (centres undefined)
inactive: all assays above

CC(C)Nc1nc(Cl)nc(NC(C)C)n1
inactive: all assays above

Nc1c(Cl)c(F)nc(OCC(=O)O)c1Cl
inactive: all assays above

CCNC(=O)NC(=O)C(C#N)=NOC
active: [1] 6.13 µM | [7] 1.98 µM
inactive: all other assays above

Cc1nc(N(C)C)nc(OC(=O)N(C)C)c1C
inactive: all assays above

CCOc1cc(C(C)(C)C)ccc1C1COC(c2c(F)cccc2F)=N1 (centres undefined)
active: [2] 22.1 µM | [7] 32.5 µM | [8] 33 µM
inactive: all other assays above

Nc1c(Cl)c(Cl)nc(C(=O)O)c1Cl
inactive: all assays above

CS(=O)(=O)c1ccc(C(=O)C2C(=O)CCCC2=O)c([N+](=O)[O-])c1
inactive: all assays above

CC1(C)C(C(=O)OC(C#N)c2cccc(Oc3ccccc3)c2)C1(C)C (centres undefined)
active: [1] 30.9 µM | [8] 13.2 µM
inactive: all other assays above

COC(=O)NS(=O)(=O)c1ccc(N)cc1
inactive: all assays above

CN=C=S
inactive: all assays above

N#Cc1c[nH]cc1-c1cccc2c1OC(F)(F)O2
active: [8] 20 µM
inactive: all other assays above

CC1(C)CON(Cc2ccccc2Cl)C1=O
inactive: all assays above

CCCN(CC)CC1COC2(CCC(C(C)(C)C)CC2)O1 (centres undefined)
active: [8] 7.08 µM
inactive: all other assays above

CCCC(=NOCC)C1=C(O)CC(CC(C)SCC)CC1=O (centres undefined)
inactive: all assays above

CC(C)Oc1cccc(NC(=O)c2ccccc2C(F)(F)F)c1
inactive: all assays above

O=P(O)(O)CCCl
inactive: all assays above

COCC(=O)N(c1c(C)cccc1C)C(C)C(=O)OC (centres undefined)
inactive: all assays above

CCOC(=O)C(C)OC(=O)c1cc(Oc2ccc(C(F)(F)F)cc2Cl)ccc1[N+](=O)[O-] (centres undefined)
active: [5] 0.989 µM | [7] 8.51 µM
inactive: all other assays above

COc1ccc(-c2ccccc2)cc1NNC(=O)OC(C)C
inactive: all assays above

CC(C)(C)C(=O)C(Oc1ccc(Cl)cc1)n1cncn1 (centres undefined)
inactive: all assays above

Cc1c(COC(=O)[C@@H]2[C@H](/C=C(\Cl)C(F)(F)F)C2(C)C)cccc1-c1ccccc1
inactive: all assays above

CO/N=C(/C1=NOCCO1)c1ccccc1Oc1ncnc(Oc2ccccc2Cl)c1F
active: [6] 13.5 µM | [8] 12.9 µM
inactive: all other assays above

O=C1C2CC=CCC2C(=O)N1SC(Cl)(Cl)Cl (centres undefined)
active: [1] 30.9 µM | [2] 11.4 µM | [3] 31.7 µM | [4] 13.4 µM | [5] 28.9 µM | [7] 31.7 µM | [8] 7.03 µM | [9] 34.9 µM | [10] 35 µM
inactive: [6]

COC(=O)c1c(C(F)F)nc(C(F)(F)F)c(C2=NCCS2)c1CC(C)C
inactive: all assays above

C=C(C)CN(CC)c1c([N+](=O)[O-])cc(C(F)(F)F)cc1[N+](=O)[O-]
inactive: all assays above

CS(=O)(=O)c1cc(C(F)(F)F)ccc1C(=O)c1cnoc1C1CC1
inactive: all assays above

CN/C(=N\[N+](=O)[O-])NCc1cnc(Cl)s1
inactive: all assays above

Cn1c(-c2ccccc2)cc(-c2ccccc2)[n+]1C
inactive: all assays above

COCc1cnc(C2=NC(C)(C(C)C)C(=O)N2)c(C(=O)O)c1 (centres undefined)
inactive: all assays above

CC(C)NC(=O)N1CC(=O)N(c2cc(Cl)cc(Cl)c2)C1=O
inactive: all assays above

Cc1cc(C)nc(Nc2ccccc2)n1
inactive: all assays above

CNC(=O)N(C)c1nnc(C(C)(C)C)s1
inactive: all assays above

O=C(O)c1c(Cl)ccc2cc(Cl)cnc12
inactive: all assays above

COP(=S)(OC)SCn1nnc2ccccc2c1=O
inactive: all assays above

CCOP(=S)(OCC)Oc1nc(Cl)n(C(C)C)n1
inactive: all assays above

CC1(C)CCC(=Cc2ccc(Cl)cc2)C1(O)Cn1cncn1 (centres undefined)
inactive: all assays above

CCCCC(O)(Cn1cncn1)c1ccc(Cl)cc1Cl (centres undefined)
inactive: all assays above

CC(C)C1(C)N=C(c2ncccc2C(=O)O)NC1=O (centres undefined)
inactive: all assays above

O=C(Nc1ccccc1-c1ccc(Cl)cc1)c1cccnc1Cl
inactive: all assays above

COc1cc(Cl)c(OC)cc1Cl
inactive: all assays above

COC(=O)NC(=S)Nc1ccccc1NC(=S)NC(=O)OC
inactive: all assays above

CCOc1nc(C(Cl)(Cl)Cl)ns1
inactive: all assays above

CNC(=O)Oc1cccc2ccccc12
active: [8] 26.2 µM
inactive: all other assays above

Clc1cccc(C(Cl)(Cl)Cl)n1
inactive: all assays above

COP(=O)(OC)O/C(C)=C/C(=O)N(C)C
inactive: all assays above

Cc1ccc(N=CN(C)C=Nc2ccc(C)cc2C)c(C)c1
active: [1] 30.9 µM | [5] 29.6 µM | [8] 30.4 µM | [10] 28.7 µM
inactive: all other assays above

COP(=S)(OC)Oc1ccc([N+](=O)[O-])c(C)c1
inactive: all assays above

OC(c1ccc(Cl)cc1)(c1ccc(Cl)cc1)C(Cl)(Cl)Cl
inactive: [1] | [4] | [6]
active: [2] 13.1 µM | [3] 33.4 µM | [5] 36.2 µM | [7] 35.2 µM | [8] 30.4 µM | [9] 31.3 µM | [10] 32.2 µM

Nc1cnn(-c2ccccc2)c(=O)c1Cl
inactive: all assays above

CCC(C)n1c(=O)[nH]c(C)c(Br)c1=O (centres undefined)
inactive: all assays above

CC(C)=CC1C(C(=O)OCc2coc(Cc3ccccc3)c2)C1(C)C (centres undefined)
active: [8] 24.6 µM
inactive: all other assays above

COC(=O)N(C(=O)N1CO[C@@]2(C(=O)OC)Cc3cc(Cl)ccc3C2=N1)c1ccc(OC(F)(F)F)cc1
active: [8] 12.4 µM
inactive: all other assays above

CCN(CC)C(=O)C(C)Oc1cccc2ccccc12 (centres undefined)
active: [8] 0.531 µM
inactive: all other assays above

CCNP(=S)(OC)O/C(C)=C/C(=O)OC(C)C (centres undefined)
inactive: all assays above

CCOc1nc(F)cc2nc(S(=O)(=O)Nc3c(Cl)cccc3Cl)nn12
inactive: all assays above

CSC(=O)c1c(C(F)F)nc(C(F)(F)F)c(C(=O)SC)c1CC(C)C
active: [1] 3.97 µM
inactive: all other assays above

CCSC(=O)N1CCCCCC1
inactive: all assays above

O=c1n(Cl)c(=O)n(Cl)c(=O)n1Cl
inactive: all assays above

C=CCOC(=O)C(C)(C)OC(=O)c1cc(-n2c(=O)cc(C(F)(F)F)n(C)c2=O)ccc1Cl
active: [7] 12.9 µM | [10] 0.859 µM
inactive: all other assays above

COc1cc(OC)nc(NC(=O)NS(=O)(=O)c2ncccc2OCC(F)(F)F)n1
inactive: all assays above

CCN(CC)c1nc(C)cc(OP(=S)(OC)OC)n1
active: [4] 11.8 µM
inactive: all other assays above

CCCCOCN(C(=O)CCl)c1c(CC)cccc1CC
inactive: [6] | [9] | [10]
active: [1] 4.92 µM | [2] 36.9 µM | [3] 5.08 µM | [4] 26.1 µM | [5] 28.8 µM | [7] 33.2 µM | [8] 27.4 µM

Cc1cnc(C2=NC(C)(C(C)C)C(=O)N2)c(C(=O)O)c1 (centres undefined)
inactive: all assays above

CCOP(=O)(OCC)Oc1nc(Cl)c(Cl)cc1Cl
inactive: all assays above

CC(C)N1C(=O)c2ccccc2NS1(=O)=O
not listed: [7]
inactive: all other assays above

N#CN=C1SCCN1Cc1ccc(Cl)nc1
inactive: all assays above

N#Cc1c(Cl)cccc1Cl
inactive: all assays above

COCC(C)N(C(=O)CCl)c1c(C)csc1C (centres undefined)
inactive: all assays above

CCCCC(C#N)(Cn1cncn1)c1ccc(Cl)cc1 (centres undefined)
inactive: all assays above

CC(C)N1C(=O)N(c2ccccc2)CSC1=NC(C)(C)C
active: [8] 30 µM
inactive: all other assays above

Clc1nc(Cl)nc(Nc2ccccc2Cl)n1
inactive: all assays above
